# PubChem BioAssay (NCATS)
# Assay: High-throughput drug toxicity screening in the BPDCN cell line Gen2.2 (AID 1224824);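 note: cells exposed to compounds for 48 h before reading; 100% = DMSO and 0% = bortezomib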
# Conditions: Gen2.2 BPDCN cells; at 45.8 µM (top of the series) unless noted
# Outline: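 Readout is ATP luminescence from Gen2.2 cells after two days of drug exposure in serum-containing medium at 37 °C. Values express percent activity, with vehicle defining full signal and 9.2 uM bortezomib defining zero.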
row,Compound,"cell viability, % of control (lower = more cytotoxic)"
1,O=C(Nc1cccc(Br)c1)c1cccc(S(=O)(=O)N2CCCCCC2)c1,296%
2,C[C@H]1[C@H](NC(=O)C(=NOC(C)(C)C(=O)O)c2csc(N)n2)C(=O)N1S(=O)(=O)O,120%
3,COC1CCC(N(C(=O)C2CCC(C)CC2)c2cc(C3=CCCCC3)sc2C(=O)O)CC1 (stereo not drawn),66.7%
4,CCCCCCCCCCCC1=C(O)C(=O)C=C(O)C1=O,52.7%
5,Cc1c(O)cccc1C(=O)N[C@@H](CSc1ccccc1)[C@H](O)CN1C[C@H]2CCCC[C@@H]2C[C@@H]1C(=O)NC(C)(C)C,66.8%
6,CNC(=O)c1ccc2cc(C3(O)CCn4cncc43)ccc2c1 (stereo not drawn),82.2%
7,Cc1cccc(Nc2nc(-c3ccncc3)cs2)c1,75.6%
8,CC(C)C(C)C=CC(C)C1CCC2C3=CC=C4CC(O)CCC4(C)C3CCC21C (stereo not drawn),136%
9,O=C1NC(=O)C(=Cc2ccc3nccnc3c2)S1,31% [at 23.2 µM]
10,Cc1nnc(C(C)C)n1C1C[C@H]2CC[C@@H](C1)N2CC[C@H](NC(=O)C1CCC(F)(F)CC1)c1ccccc1 (stereo partly drawn),75.3%
11,O=c1ccn([C@@H]2O[C@H](CO)[C@H](O)[C@H]2O)c(=O)[nH]1,90%
12,C[C@]12CC[C@@H]3c4ccc(O)cc4C[C@@H](CCCCCCCCCS(=O)CCCC(F)(F)C(F)(F)F)[C@H]3[C@H]1CC[C@H]2O (stereo partly drawn),105%
13,O=C1NC(=O)C(=Cc2cccc(C(F)(F)F)c2)S1,128%
14,O=c1cc(-c2ccccc2)oc2cc(O)cc(O)c12,45.9%
15,COC[C@@H](c1ccc(C(F)(F)F)cc1)N1CCN(C2(C)CCN(C(=O)c3c(C)ncnc3C)CC2)C[C@H]1C,7.13%
16,COc1cccc([C@@H](C)NCCCc2ccccc2Cl)c1,172%
17,CN(C)CCC=C1c2ccccc2COc2ccc(CC(=O)O)cc21,162%
18,NC(=O)c1ccc2nc(-c3ccc(Oc4ccc(Cl)cc4)cc3)[nH]c2c1,59.5%
19,CCC(CC)[C@H](NC(C)=O)[C@@H]1[C@H](O)[C@@H](C(=O)O)C[C@@H]1N=C(N)N,81.8%

row,Compound,"cell viability, % of control (lower = more cytotoxic)"
1,COc1cc(N2CCC(N3CCN(C)CC3)CC2)ccc1Nc1ncnc(Nc2ccccc2S(=O)(=O)C(C)C)n1,2%
2,O=C1c2ccccc2-[n+]2ccc3c([nH]c4ccccc43)c21,5.04%
3,CC(C(=O)O)c1ccc(-c2ccccc2)c(F)c1 (stereo not drawn),84.9%
4,COc1ccc2c3c1OC1C[C@@H](O)C=C[C@@]31CCN(C)C2 (stereo partly drawn),113%
5,CO[C@H]1C[C@@H]2CC[C@@H](C)[C@@](O)(O2)C(=O)C(=O)N2CCCC[C@@H]2C(=O)O[C@H]([C@H](C)C[C@@H]2CC[C@H](OP(C)(C)=O)[C@H](OC)C2)CC(=O)[C@H](C)C=C(C)[C@@H](O)[C@@H](OC)C(=O)[C@H](C)C[C@H](C)C=CC=CC=C1C,10.4%
6,O=C1C[C@@H](c2ccc(O)cc2)Oc2cc(O)cc(O)c21,70.3%
7,O=C(Nc1c(Cl)cncc1Cl)c1ccc(OC(F)F)c(OCC2CC2)c1,134%
8,CC(C)(C)OC(=O)N[C@H]1CCCCCC=C[C@@H]2C[C@@]2(C(=O)NS(=O)(=O)C2CC2)NC(=O)[C@@H]2C[C@@H](OC(=O)N3Cc4cccc(F)c4C3)CN2C1=O,46.5%
9,CC(=NNC(=S)N1CCC1)c1ccccn1,91.1%
10,O=C(O)c1ccccc1C(=O)Nc1ccc(-c2ccccc2)cc1,156%
11,CC=C(C)C(=O)O[C@H]1C(C)=C[C@]23C(=O)[C@@H](C=C(CO)[C@@H](O)[C@]12O)[C@H]1[C@@H](C[C@H]3C)C1(C)C,38.4%
12,CN(C[C@@H]1COCCO1)S(=O)(=O)Nc1ccc2ccc3ncc(-c4cnn(C)c4)cc3c(=O)c2c1,12.9%
13,O=C(OCC#CCSc1nnc(-c2cccc3ccccc23)o1)c1cc2ccccc2s1,91.8%
14,NC[C@@H]1O[C@@H](O[C@H]2[C@@H](O)[C@H](O[C@@H]3[C@@H](O)[C@@H](N)C[C@H](N)[C@H]3O[C@H]3O[C@H](CN)[C@@H](O)[C@@H](O)[C@H]3N)O[C@H]2CO)[C@H](N)[C@@H](O)[C@@H]1O,134%
15,Cc1nc(N)sc1-c1ccnc(Nc2ccc(N3CCOCC3)cc2)n1,33.6%
16,Oc1ccc(C2CCN(c3ccnc4ccccc34)CC2)cc1O,31%
17,CC1(C)O[C@H]2C[C@@H]3[C@H]4CCC5=CC(=O)C=C[C@]5(C)[C@@]4(F)[C@@H](O)C[C@]3(C)[C@]2(C(=O)CO)O1,37.9%
18,O=C(NC1CCOCC1)c1ccc(-c2cc(-c3cn[nH]c3-c3ccccn3)ccn2)cc1,724%
19,N#CC1(c2ccc(NC(=O)c3cccnc3NCc3ccncc3)cc2)CCCC1,286%
